The source of these data is PubChem BioAssay (NCI).

Structures are written as SMILES. Where “and” joins values, the source holds several entries; their conditions need not be identical. Identical values can stand only once. The panel holds about 79,000 compounds, 15% with a hit somewhere; the sample as a whole holds those more often. Some structures have more than one record in an assay (separate samples or runs), and their calls can disagree. Calls of active or inactive are those of the source. No stated cut-off is given here; in the data, active means growth inhibition above about 70%; inactive means the rest.

The nature of one test: NCI Yeast Anticancer Drug Screen. Data for the cln2 rad14 strain (AID 165).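 Further: 0% = growth equal to vehicle treated cultures.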 To be noted: S. cerevisiae cln2 rad14 strain, at 50.0 µM (retest, dose inferred, filed as 5.0), stronger effect = higher value. The procedure, abridged: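 Compounds are applied to the cln2 rad14 yeast strain, and growth is then compared with that of vehicle-treated cultures to give inhibition.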
For `CS(=O)(=O)SCc1ccc([N+](=O)[O-])cc1`, the growth inhibition is 94% (active).
On the same count and under the same terms, the figure for `Cc1csc(=S)n1OC(=O)NC1CCCCC1` is 98% (active); for `CCOc1ccc(NC(=O)C2=C(C)NC(C)=C(C(=O)Nc3ccc(OCC)cc3)C2c2cccc([N+](=O)[O-])c2)cc1` it is 90% (active); for `CC(C)(C)N=C(NO)c1ccccc1` it is 49% (inactive).
The same measure, in the same setting: in the case of `CCCCC/C(=C(\C#N)C(=O)OCC)c1ccccc1` it was 13% (inactive); in that of `O=C(NCCCl)Sc1ccc(Cl)cc1`, 8% (inactive); in that of `O=C1Nc2ccc(Br)cc2C1=Nc1ccc2c(c1)OCO2`, 26% (inactive).
On the same count and under the same terms, the figure for `CCC(C)OC(=O)Nc1ccc(C)c(NC(=O)OC(C)CC)c1` (stereo not drawn) is 74% (active); for `O=C(O)c1cc2ccc(Cl)cc2c(O)c1C1=CCCCC1` it is 63% (inactive); for `CN(C)Cc1cc(N=Nc2ccc(Cl)cc2)ccc1OC(=O)c1ccccc1` it is 51% (inactive).
For the compound `CN1CCN(C(=O)/C=C/C(=O)c2ccccc2)CC1`, the growth inhibition was -10% (inactive).
Still for that read-out and setting: the figure for `CCCC/C=C/C(C)(C(=O)OCC)C(=O)OCC` is 32% (inactive); for `Cc1nc(-c2cc3cc([N+](=O)[O-])ccc3oc2=O)cs1` it is 13% (inactive); for `Cc1nc2ccccc2nc1NNc1ccccc1` it is 48% (inactive).
Take `CN(C)[C@@H]1C(=O)C(C(N)=O)=C(O)[C@@]2(O)C(=O)C3=C(O)c4c(O)cccc4C[C@H]3C[C@@H]12`: the growth inhibition was 99% (active).
The same measure, in the same setting: the figure for `COc1ccc(NC(=O)CC2SC(=Nc3ccccc3C)NC2=O)c([N+](=O)[O-])c1` (stereo not drawn) is 22% (inactive); for `COc1cc(O)c2c(c1O)C(=O)c1cc(C)ncc1C2=O` it is 12% (inactive); for `CSc1nnc(SC)nn1` it is 95% (active).
As for `COc1cc(/C=C2\CCC/C(=C\c3ccc(O)c(OC)c3)C2=O)ccc1O`, the growth inhibition was 6% (inactive).
With `CN(C)CCNC(=O)c1cccc2cc([N+](=O)[O-])ccc12`, the growth inhibition was 55% (inactive).
Turning to `CCC(C)(C)c1ccc(Oc2cccc(C(=O)O)c2)cc1`, the growth inhibition is 30% (inactive).
Take `CCCCCCSc1ncnc2[nH]ncc12`: the growth inhibition was 6% (inactive).
As to `CC(=O)Nc1ccc(/C=C/[N+](=O)[O-])cc1`, the growth inhibition was -19% (inactive).
In the case of `CCOC(=O)c1[nH]n(-c2ccccc2)c(=O)c1C=NC(=S)C(N)=S`, the growth inhibition was 12% (inactive).
`CCCC(O)C1CC(C(C)C)CCC1C` (stereo not drawn): the growth inhibition was 44% (inactive).
Same read-out and setting: the figure for `O=[n+]1c2ccccc2n([O-])c2cc(Br)ccc21` is 99% (active); for `CN(C)CCNC(=O)c1cccc2c1Oc1c(cccc1[N+](=O)[O-])O2` it is 38% (inactive).
Still for that read-out and setting: in the case of `Nc1ncc(-c2ccc(Br)cc2)s1` it was 99% (active); in that of `Cc1cc2cc3cc(C)c(N)cc3nc2cc1N`, 98% (active).
As to `CC12C(=O)OC(=O)C(c3ccccc31)c1ccccc12`, the growth inhibition is 5% (inactive).
Same read-out and setting: in the case of `c1ccc2c(OCC3CO3)cccc2c1` (stereo not drawn) it was 71% (active).
With `CCOC(=N)c1ccc(O)c(OC)c1`, the growth inhibition is 0% (inactive).
Same read-out and setting: the figure for `Nc1cc(N)c(N=Nc2cccc3c(S(=O)(=O)O)cccc23)cc1N=Nc1cc([N+](=O)[O-])ccc1O` is 92% (active).
`COC(=O)Oc1cc(Cl)c(Cl)cc1Cl`: the growth inhibition is 52% (inactive).
On the same count and under the same terms, in the case of `O=C(O)C1CC(c2ccccc2)=NN1c1ccccc1` (stereo not drawn) it was -61% (inactive); in that of `COc1cc([C@@H]2c3cc4c(cc3[C@@H](Nc3ccc(NC(=O)c5cc([N+](=O)[O-])cn5C)cc3)[C@H]3COC(=O)[C@H]23)OCO4)cc(OC)c1O`, 50% (inactive) and 84% (active).
`O=C(O)c1ccccc1/C=N/N=C1c2ccccc2-c2ccccc21`: the growth inhibition was 79% (active).
Take `O=C1CC(=O)c2ccccc21`: the growth inhibition was 57% (inactive).
Same read-out and setting: in the case of `Nc1ncnc2c1ncn2C1OC(CO)CC1O` (stereo not drawn) it was 87% (active) and 68% (inactive).

The test is the same for the next values; noted with them: S. cerevisiae cln2 rad14 strain, at 50.0 µM, stronger effect = higher value.
As to `CS(=O)(=O)SCc1ccc([N+](=O)[O-])cc1`, the growth inhibition was 96.5% (active).
On to `Cc1csc(=S)n1OC(=O)NC1CCCCC1`, for which the growth inhibition is 92.2% (active).
The same measure, in the same setting: the figure for `CCOc1ccc(NC(=O)C2=C(C)NC(C)=C(C(=O)Nc3ccc(OCC)cc3)C2c2cccc([N+](=O)[O-])c2)cc1` is 55.3% (inactive); for `CC(C)(C)N=C(NO)c1ccccc1` it is 43.7% (inactive); for `CCCCC/C(=C(\C#N)C(=O)OCC)c1ccccc1` it is -99% (inactive).
Turning to `O=C(NCCCl)Sc1ccc(Cl)cc1`, the growth inhibition is 42.8% (inactive).
For `O=C1Nc2ccc(Br)cc2C1=Nc1ccc2c(c1)OCO2`, the growth inhibition was 7.55% (inactive).
Still for that read-out and setting: the figure for `CCC(C)OC(=O)Nc1ccc(C)c(NC(=O)OC(C)CC)c1` (stereo not drawn) is 80% (active); for `O=C(O)c1cc2ccc(Cl)cc2c(O)c1C1=CCCCC1` it is 56.9% (inactive); for `CN(C)Cc1cc(N=Nc2ccc(Cl)cc2)ccc1OC(=O)c1ccccc1` it is 97% (active).
The same measure, in the same setting: in the case of `CN1CCN(C(=O)/C=C/C(=O)c2ccccc2)CC1` it was 72.8% (active); in that of `CCCC/C=C/C(C)(C(=O)OCC)C(=O)OCC`, 58.5% (inactive); in that of `Cc1nc(-c2cc3cc([N+](=O)[O-])ccc3oc2=O)cs1`, 59.4% (inactive).
On the same count and under the same terms, in the case of `Cc1nc2ccccc2nc1NNc1ccccc1` it was -11.8% (inactive); in that of `CN(C)[C@@H]1C(=O)C(C(N)=O)=C(O)[C@@]2(O)C(=O)C3=C(O)c4c(O)cccc4C[C@H]3C[C@@H]12`, 84.7% (active).
As to `COc1ccc(NC(=O)CC2SC(=Nc3ccccc3C)NC2=O)c([N+](=O)[O-])c1` (stereo not drawn), the growth inhibition was 32.2% (inactive).
Consider `COc1cc(O)c2c(c1O)C(=O)c1cc(C)ncc1C2=O`, for which the growth inhibition was 18.9% (inactive).
For the compound `CSc1nnc(SC)nn1`, the growth inhibition was 87.7% (active).
Take `COc1cc(/C=C2\CCC/C(=C\c3ccc(O)c(OC)c3)C2=O)ccc1O`: the growth inhibition was 1.65% (inactive) and 9.95% (inactive).
With `CN(C)CCNC(=O)c1cccc2cc([N+](=O)[O-])ccc12`, the growth inhibition is 71% (active).
Same read-out and setting: the figure for `CCC(C)(C)c1ccc(Oc2cccc(C(=O)O)c2)cc1` is 88% (active).
Same read-out and setting: the figure for `CCCCCCSc1ncnc2[nH]ncc12` is 18.9% (inactive).
On the same count and under the same terms, the figure for `CC(=O)Nc1ccc(/C=C/[N+](=O)[O-])cc1` is 46.2% (inactive); for `CCOC(=O)c1[nH]n(-c2ccccc2)c(=O)c1C=NC(=S)C(N)=S` it is 90.4% (active).
`CCCC(O)C1CC(C(C)C)CCC1C` (stereo not drawn): the growth inhibition is 92% (active).
As to `O=[n+]1c2ccccc2n([O-])c2cc(Br)ccc21`, the growth inhibition was 94.6% (active).
On to `CN(C)CCNC(=O)c1cccc2c1Oc1c(cccc1[N+](=O)[O-])O2`, for which the growth inhibition is 14.4% (inactive).
Same read-out and setting: in the case of `Nc1ncc(-c2ccc(Br)cc2)s1` it was 90.3% (active); in that of `Cc1cc2cc3cc(C)c(N)cc3nc2cc1N`, 46.8% (inactive); in that of `CC12C(=O)OC(=O)C(c3ccccc31)c1ccccc12`, 76.2% (active).
Still for that read-out and setting: in the case of `c1ccc2c(OCC3CO3)cccc2c1` (stereo not drawn) it was 63.8% (inactive); in that of `CCOC(=N)c1ccc(O)c(OC)c1`, -39.2% (inactive); in that of `Nc1cc(N)c(N=Nc2cccc3c(S(=O)(=O)O)cccc23)cc1N=Nc1cc([N+](=O)[O-])ccc1O`, 42.5% (inactive).
On the same count and under the same terms, in the case of `COC(=O)Oc1cc(Cl)c(Cl)cc1Cl` it was 22.6% (inactive); in that of `O=C(O)C1CC(c2ccccc2)=NN1c1ccccc1` (stereo not drawn), 62.8% (inactive); in that of `COc1cc([C@@H]2c3cc4c(cc3[C@@H](Nc3ccc(NC(=O)c5cc([N+](=O)[O-])cn5C)cc3)[C@H]3COC(=O)[C@H]23)OCO4)cc(OC)c1O`, 47% (inactive) and 49.9% (inactive).
For `O=C(O)c1ccccc1/C=N/N=C1c2ccccc2-c2ccccc21`, the growth inhibition is 45.7% (inactive).
In the case of `O=C1CC(=O)c2ccccc21`, the growth inhibition is 70.5% (active).
The same measure, in the same setting: in the case of `Nc1ncnc2c1ncn2C1OC(CO)CC1O` (stereo not drawn) it was 81.8% (active) and -27.8% (inactive) and 59.8% (inactive).
